For assay [1], the target named is Estrogen-related receptor gamma (Homo sapiens) (UniProt P62508). Put plainly: ATG_ERRg_TRANS: Attagene TRANS-FACTORIAL HepG2 Assay for human Estrogen-Related Receptor gamma (ERRg) (AID 2282977; active means hit-call score of the fitted dose curve at least 0.9, where 1 is the maximum;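 further: hits increase reporter signal over DMSO so potencies reflect activators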). Conditions: HepG2 Attagene TRANS reporter, ERRg transactivation. A digest of the protocol: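 HepG2 cells transiently transfected with multiplexed GAL4-UAS reporter units and chimeric NR-Gal4 constructs were exposed to test chemicals for 24 h. Reporter mRNA was measured by RT-PCR, 6-FAM primer extension, HpaI digestion and capillary electrophoresis; gain-of-signal versus DMSO.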
Chain of Estrogen-related receptor gamma (Homo sapiens) (P62508 whole entry, looked up, the tested form may be a part): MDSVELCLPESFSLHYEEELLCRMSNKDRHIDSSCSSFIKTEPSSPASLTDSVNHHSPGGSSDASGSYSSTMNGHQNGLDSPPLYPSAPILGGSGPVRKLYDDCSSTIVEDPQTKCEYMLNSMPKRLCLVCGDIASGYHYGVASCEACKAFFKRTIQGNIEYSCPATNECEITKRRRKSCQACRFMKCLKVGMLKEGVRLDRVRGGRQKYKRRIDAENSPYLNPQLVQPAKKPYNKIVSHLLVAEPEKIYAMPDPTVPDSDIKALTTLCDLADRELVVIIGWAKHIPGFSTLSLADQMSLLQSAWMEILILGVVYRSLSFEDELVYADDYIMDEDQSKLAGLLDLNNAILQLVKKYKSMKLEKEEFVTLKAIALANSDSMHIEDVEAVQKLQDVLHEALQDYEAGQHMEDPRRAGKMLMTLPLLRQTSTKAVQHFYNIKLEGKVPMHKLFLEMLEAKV

In assay [2] the target is Glucocorticoid receptor (Homo sapiens) (UniProt P04150). Description: ATG_GR_TRANS: Attagene TRANS-FACTORIAL HepG2 Assay for human Glucocorticoid Receptor (GR) (AID 2282978; active means hit-call score of the fitted dose curve at least 0.9, where 1 is the maximum;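 further: activators score as hits since higher reporter transcript over DMSO is fitted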). Particulars: HepG2 Attagene TRANS GR reporter, mRNA transcription. A digest of the protocol:
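Measurement of GAL4-UAS-driven reporter mRNA in human HepG2 liver cells 24 h post-dosing, using RT-PCR with fluorescent labelling and capillary electrophoresis; the transfected constructs report exogenous NR-GAL4 chimera activity, fitted upward against DMSO.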

Assay [3] deals with Oxysterols receptor LXR-beta (Homo sapiens) (UniProt P55055). Put plainly: ATG_LXRb_TRANS: Attagene TRANS-FACTORIAL HepG2 Assay for human Liver X Receptor beta (LXRb) (AID 2282981; active means hit-call score of the fitted dose curve at least 0.9, where 1 is the maximum). Particulars: HepG2 Attagene TRANS GAL4-LXRb reporter, mRNA. A digest of the protocol:
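Gain-of-signal mRNA reporter endpoint, DMSO as negative control. Transiently transfected HepG2 cells carrying the NR-Gal4 chimera and GAL4-UAS reporter units were treated 24 h; transcripts quantified by RT-PCR and capillary electrophoresis fluorescence.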

Assay [4] deals with Hepatocyte nuclear factor 4-alpha (Homo sapiens) (UniProt P41235). Put plainly: ATG_HNF4a_TRANS: Attagene TRANS-FACTORIAL HepG2 Assay for human Hepatocyte Nuclear Factor 4 alpha (HNF4a) (AID 2282982; active means hit-call score of the fitted dose curve at least 0.9, where 1 is the maximum). Particulars: HepG2 HNF4a transactivation reporter, mRNA readout. A digest of the protocol:
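Gain-of-signal mRNA induction, relative to DMSO vehicle, was read after 24 h compound treatment of HepG2 cells bearing transfected GAL4-UAS reporters. Detection used RT-PCR, 6-FAM primer extension and capillary electrophoresis.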

The nature of assay [5]: ATG_M_06_TRANS: Attagene TRANS-FACTORIAL HepG2 Assay for M06 Transcription Factor (Internal Marker) (AID 2282983; active means hit-call score of the fitted dose curve at least 0.9, where 1 is the maximum). Particulars: HepG2 Attagene TRANS M06 internal marker reporter. A digest of the protocol: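 Transfect HepG2 with MRTUs → dose compounds 24 h → isolate RNA, oligo(dT) RT → PCR with reporter primers → 6-FAM primer extension → HpaI digest → CE fragment analysis. Positive direction vs DMSO.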

The target of assay [6] is Transcriptional activator Myb (Homo sapiens) (UniProt P10242). Description: ATG_Myb_CIS: Attagene CIS-FACTORIAL HepG2 Assay for human Myeloblastosis (Myb) Proto-Oncogene Transcription Factor (AID 2282986). Particulars: HepG2 Attagene CIS-FACTORIAL Myb reporter transcription; actives raise or lower the signal. The essentials:
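Fluorescence signals from capillary electrophoresis of RT-PCR-amplified reporter cDNA give the read-out. Cells: HepG2 transfected with multiple cis-regulated reporter units. Exposure lasts 24 hours; DMSO defines baseline for gain or loss of signal.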

Assay [7] concerns the target Nuclear respiratory factor 1 (Homo sapiens) (UniProt Q16656). Put plainly: ATG_NRF1_CIS: Attagene CIS-FACTORIAL HepG2 Assay for human Nuclear Respiratory Factor 1 (NRF1) Orphan Gene (AID 2282987). Particulars: HepG2 NRF1 cis-element reporter, Attagene multiplex; actives raise or lower the signal. A digest of the protocol: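 Transcriptional reporter readout, one component of a 52-endpoint multiplexed HepG2 panel. Exposure 24 h; mRNA detected via RT-PCR and fluorescent capillary electrophoresis; fitting in both directions against DMSO.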

A short description of assay [8]: ATG_NFI_CIS: Attagene CIS-FACTORIAL HepG2 Assay for human Nuclear Factor I (NFI) (AID 2282989). Particulars: HepG2 cis-regulatory reporter, NFI response element transcription; actives raise or lower the signal. A digest of the protocol: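 Read-out: reporter mRNA via RT-PCR plus capillary electrophoresis with fluorescence detection. Transiently transfected HepG2 (endogenous TF activity on cis promoters), 24 h compound exposure; gain or loss of signal fitted against DMSO.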

The target in assay [9] is Myc proto-oncogene protein (Homo sapiens) (UniProt P01106). Description: ATG_Myc_CIS: Attagene CIS-FACTORIAL HepG2 Assay for human Myelocytomatosis (Myc) Proto-Oncogene Transcription Factor (AID 2282990). Particulars: HepG2, Attagene cis-reporter transcription factor activity; actives raise or lower the signal. A digest of the protocol: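 Read-out: fluorescent reporter mRNA fragments resolved by capillary electrophoresis after RT-PCR. Human HepG2 liver cells carried transfected cis-element reporter units and were dosed for 24 h. Gain or loss of signal fitted relative to DMSO baseline.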
Chain of Myc proto-oncogene protein (Homo sapiens) (P01106 whole entry, looked up, the tested form may be a part): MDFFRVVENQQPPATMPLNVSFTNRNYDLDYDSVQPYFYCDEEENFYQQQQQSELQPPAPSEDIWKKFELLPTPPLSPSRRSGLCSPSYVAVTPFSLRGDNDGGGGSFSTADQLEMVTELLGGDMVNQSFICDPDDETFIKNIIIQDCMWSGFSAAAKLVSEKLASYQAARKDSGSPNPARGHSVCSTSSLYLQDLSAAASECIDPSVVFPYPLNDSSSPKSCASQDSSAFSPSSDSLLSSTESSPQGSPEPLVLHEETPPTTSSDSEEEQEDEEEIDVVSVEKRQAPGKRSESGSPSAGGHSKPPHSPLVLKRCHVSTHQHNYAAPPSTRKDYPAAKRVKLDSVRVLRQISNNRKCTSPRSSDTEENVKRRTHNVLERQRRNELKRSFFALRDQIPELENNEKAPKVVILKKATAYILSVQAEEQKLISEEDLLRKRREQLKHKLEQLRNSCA

Assay [10] is described as follows: ATG_NRF2_ARE_CIS: Attagene CIS-FACTORIAL HepG2 Assay for human Nuclear Factor Erythroid 2 Related Factor 2 (NFR2) response to Antioxidant Response Elements (ARE) (AID 2282992).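 On AC50: reporter mRNA level measured by RT-PCR and capillary electrophoresis fluorescence.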 Conditions: HepG2 Attagene ARE/NRF2 reporter, transcription factor activity; actives raise or lower the signal. The essentials: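 Multiplexed reporter mRNA profiling in HepG2 after a 24 h chemical exposure. Curves fitted in both directions relative to DMSO negative control.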

Assay [11] in a line: ATG_Oct_MLP_CIS: Attagene CIS-FACTORIAL HepG2 Assay for human Octamer-Binding Transcription Factor (Oct) (AID 2282993). Conditions: HepG2 Attagene cis-factorial Oct reporter, mRNA; actives raise or lower the signal. A digest of the protocol:
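Read-out: reporter mRNA via RT-PCR plus capillary electrophoresis of 6-FAM-labelled fragments. Transiently transfected HepG2, 24 h exposure, endogenous TF activity on cis elements. Gain or loss of signal fitted relative to DMSO.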

Assay [12] addresses Cellular tumor antigen p53 (Homo sapiens) (UniProt P04637). Put plainly: ATG_p53_CIS: Attagene CIS-FACTORIAL HepG2 Assay for human p53 Transcription Factor (AID 2282994). Particulars: HepG2 p53 cis-element reporter, Attagene mRNA; actives raise or lower the signal. The essentials:
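Multiplexed reporter mRNA assay in human HepG2 liver cells; cis-regulated units report endogenous factor activity. Values come from bidirectional curve fitting against DMSO negative control after 24 h treatment.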

The target in assay [13] is Oxysterols receptor LXR-alpha (Homo sapiens) (UniProt Q13133). Put plainly: ATG_LXRa_TRANS: Attagene TRANS-FACTORIAL HepG2 Assay for human Liver X Receptor alpha (LXRa) (AID 2282980; active means hit-call score of the fitted dose curve at least 0.9, where 1 is the maximum). Particulars: HepG2 Attagene TRANS reporter, LXRa transactivation. A digest of the protocol:
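Transfect HepG2 with GAL4-UAS multiplex reporter constructs (TRANS format, chimeric receptor-GAL4); treat 24 h; extract RNA, reverse-transcribe, PCR-amplify, FAM-label, HpaI-digest; resolve fragments by capillary electrophoresis. Upward response vs DMSO.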

Assay [14] in a line: ATG_M_32_TRANS: Attagene TRANS-FACTORIAL HepG2 Assay for M32 Transcription Factor (Internal Marker) (AID 2282984; active means hit-call score of the fitted dose curve at least 0.9, where 1 is the maximum;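 further: transcript level of a background control reporter unit measured by RT-PCR and capillary electrophoresis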). Particulars: HepG2 Attagene TRANS M32 internal marker reporter. A digest of the protocol:
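Capillary electrophoresis of 6-FAM-labelled reporter fragments gives the signal; data fitted for gain over DMSO negative control. Source: HepG2 cells bearing transient multiple reporter transcription units, 24 h exposure.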

Assay [15] has as its target Nuclear receptor subfamily 4 group A member 2 (Homo sapiens) (UniProt P43354). Description: ATG_NURR1_TRANS: Attagene TRANS-FACTORIAL HepG2 Assay for human Nuclear Receptor Related Protein 1 (NURR1) (AID 2282985; active means hit-call score of the fitted dose curve at least 0.9, where 1 is the maximum). Conditions: HepG2 Attagene TRANS reporter, mRNA readout. A digest of the protocol:
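HepG2 / transient MRTU transfection / 24 h compound exposure / RT-PCR + CE fluorescence of reporter mRNA / gain-of-signal vs DMSO.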

The nature of assay [16]: ATG_NF_kB_CIS: Attagene CIS-FACTORIAL HepG2 Assay for human Nuclear Factor Kappa B (NF-kB) (AID 2282991). Conditions: HepG2 Attagene cis-factorial NF-kB reporter mRNA; actives raise or lower the signal. The essentials:
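HepG2, transient multi-reporter transfection, cis promoter elements (endogenous TFs). 24 h exposure. Total RNA → RT → PCR → 6-FAM label → HpaI → CE. Gain/loss vs DMSO.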

Inconclusive results are not listed. Activity calls are given as the source filed them. How the source made its calls, unless noted: active means hit-call score of the fitted dose curve at least 0.9, where 1 is the maximum; inactive means score below 0.9.

Chain of Cellular tumor antigen p53 (Homo sapiens) (P04637 whole entry, looked up): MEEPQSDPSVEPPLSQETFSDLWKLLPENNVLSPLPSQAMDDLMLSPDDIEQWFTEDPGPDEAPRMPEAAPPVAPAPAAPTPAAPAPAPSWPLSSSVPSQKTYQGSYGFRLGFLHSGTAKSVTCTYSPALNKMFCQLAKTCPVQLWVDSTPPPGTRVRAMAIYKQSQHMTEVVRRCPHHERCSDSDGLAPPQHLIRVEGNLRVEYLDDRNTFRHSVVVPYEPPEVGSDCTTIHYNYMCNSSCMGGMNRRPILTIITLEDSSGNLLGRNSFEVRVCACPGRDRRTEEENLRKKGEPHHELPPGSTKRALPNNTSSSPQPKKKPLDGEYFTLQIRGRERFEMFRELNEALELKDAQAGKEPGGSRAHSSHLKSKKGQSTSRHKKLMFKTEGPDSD
Chain of Glucocorticoid receptor (Homo sapiens) (P04150 whole entry, looked up, the tested form may be a part): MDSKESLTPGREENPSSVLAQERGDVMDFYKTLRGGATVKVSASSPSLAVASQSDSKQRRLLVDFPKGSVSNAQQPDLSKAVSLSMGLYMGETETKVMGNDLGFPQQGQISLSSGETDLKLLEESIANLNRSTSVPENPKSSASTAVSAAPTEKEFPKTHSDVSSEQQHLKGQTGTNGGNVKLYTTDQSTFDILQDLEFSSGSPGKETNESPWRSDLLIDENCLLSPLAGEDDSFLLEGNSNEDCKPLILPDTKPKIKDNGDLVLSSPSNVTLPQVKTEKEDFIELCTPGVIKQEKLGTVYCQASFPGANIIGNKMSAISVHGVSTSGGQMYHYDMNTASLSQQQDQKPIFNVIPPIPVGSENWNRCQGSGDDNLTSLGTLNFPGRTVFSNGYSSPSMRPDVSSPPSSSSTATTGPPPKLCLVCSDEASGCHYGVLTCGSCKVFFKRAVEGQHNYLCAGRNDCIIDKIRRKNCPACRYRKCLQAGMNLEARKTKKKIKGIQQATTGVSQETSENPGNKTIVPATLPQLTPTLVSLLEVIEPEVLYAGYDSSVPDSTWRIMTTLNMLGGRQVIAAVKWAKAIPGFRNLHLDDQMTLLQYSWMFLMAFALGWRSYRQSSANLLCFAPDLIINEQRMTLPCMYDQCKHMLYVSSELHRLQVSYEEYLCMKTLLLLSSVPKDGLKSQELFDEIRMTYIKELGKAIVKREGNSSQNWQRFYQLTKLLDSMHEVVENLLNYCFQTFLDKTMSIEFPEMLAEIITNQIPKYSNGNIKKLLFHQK
Chain of Oxysterols receptor LXR-beta (Homo sapiens) (P55055 whole entry, looked up, the tested form may be a part): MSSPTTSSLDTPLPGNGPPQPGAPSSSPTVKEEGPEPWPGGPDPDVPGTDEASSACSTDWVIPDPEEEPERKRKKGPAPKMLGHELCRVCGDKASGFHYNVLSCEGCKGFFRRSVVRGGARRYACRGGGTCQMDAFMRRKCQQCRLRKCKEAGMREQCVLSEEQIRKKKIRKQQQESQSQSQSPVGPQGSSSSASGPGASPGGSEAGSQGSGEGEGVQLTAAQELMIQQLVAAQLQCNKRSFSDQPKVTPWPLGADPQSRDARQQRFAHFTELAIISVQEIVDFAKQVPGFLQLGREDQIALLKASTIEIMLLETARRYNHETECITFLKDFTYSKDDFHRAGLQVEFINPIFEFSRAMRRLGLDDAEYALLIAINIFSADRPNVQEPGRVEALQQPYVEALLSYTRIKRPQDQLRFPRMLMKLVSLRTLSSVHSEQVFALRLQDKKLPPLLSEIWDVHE
Chain of Hepatocyte nuclear factor 4-alpha (Homo sapiens) (P41235 whole entry, looked up, the tested form may be a part): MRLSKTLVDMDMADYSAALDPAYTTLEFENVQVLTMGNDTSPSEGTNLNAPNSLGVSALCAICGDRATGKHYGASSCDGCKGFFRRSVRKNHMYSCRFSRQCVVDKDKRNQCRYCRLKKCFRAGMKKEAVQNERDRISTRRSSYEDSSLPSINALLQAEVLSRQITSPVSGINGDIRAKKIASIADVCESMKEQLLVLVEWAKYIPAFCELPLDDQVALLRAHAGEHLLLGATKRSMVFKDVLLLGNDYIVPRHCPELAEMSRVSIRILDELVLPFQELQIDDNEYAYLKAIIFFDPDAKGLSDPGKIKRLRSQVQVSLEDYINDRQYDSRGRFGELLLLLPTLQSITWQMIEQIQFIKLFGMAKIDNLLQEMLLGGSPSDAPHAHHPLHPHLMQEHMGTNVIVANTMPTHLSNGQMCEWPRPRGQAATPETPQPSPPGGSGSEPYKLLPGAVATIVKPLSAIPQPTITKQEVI
Chain of Nuclear receptor subfamily 4 group A member 2 (Homo sapiens) (P43354 whole entry, looked up): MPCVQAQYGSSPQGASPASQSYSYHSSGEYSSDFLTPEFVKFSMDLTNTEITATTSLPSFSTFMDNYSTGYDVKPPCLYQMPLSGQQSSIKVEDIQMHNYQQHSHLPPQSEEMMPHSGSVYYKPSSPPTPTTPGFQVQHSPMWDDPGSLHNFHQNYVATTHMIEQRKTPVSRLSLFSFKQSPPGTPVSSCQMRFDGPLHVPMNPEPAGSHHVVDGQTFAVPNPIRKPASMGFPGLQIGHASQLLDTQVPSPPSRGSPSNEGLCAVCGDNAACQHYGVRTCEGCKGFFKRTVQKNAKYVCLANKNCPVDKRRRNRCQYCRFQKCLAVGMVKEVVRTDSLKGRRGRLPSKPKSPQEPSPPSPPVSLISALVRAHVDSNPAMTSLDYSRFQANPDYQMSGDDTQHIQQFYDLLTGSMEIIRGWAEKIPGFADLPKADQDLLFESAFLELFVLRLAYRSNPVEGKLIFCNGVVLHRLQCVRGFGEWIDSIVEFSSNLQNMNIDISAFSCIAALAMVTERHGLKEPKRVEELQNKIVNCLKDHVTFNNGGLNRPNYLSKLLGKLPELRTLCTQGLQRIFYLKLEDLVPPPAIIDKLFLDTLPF
Chain of Nuclear respiratory factor 1 (Homo sapiens) (Q16656 whole entry, looked up): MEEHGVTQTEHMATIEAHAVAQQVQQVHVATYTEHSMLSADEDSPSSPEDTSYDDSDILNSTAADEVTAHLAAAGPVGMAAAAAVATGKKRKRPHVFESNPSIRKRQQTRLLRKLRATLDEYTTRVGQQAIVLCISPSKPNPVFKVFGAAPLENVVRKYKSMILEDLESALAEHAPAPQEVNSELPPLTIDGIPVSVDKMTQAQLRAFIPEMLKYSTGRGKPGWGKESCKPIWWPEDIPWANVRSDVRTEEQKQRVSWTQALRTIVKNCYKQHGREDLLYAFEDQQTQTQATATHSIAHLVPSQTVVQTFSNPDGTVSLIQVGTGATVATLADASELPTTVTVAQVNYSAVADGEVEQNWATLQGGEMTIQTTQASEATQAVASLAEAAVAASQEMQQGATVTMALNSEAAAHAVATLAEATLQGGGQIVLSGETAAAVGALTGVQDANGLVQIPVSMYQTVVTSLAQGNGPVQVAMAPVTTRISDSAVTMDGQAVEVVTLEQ
Chain of Transcriptional activator Myb (Homo sapiens) (P10242 whole entry, looked up): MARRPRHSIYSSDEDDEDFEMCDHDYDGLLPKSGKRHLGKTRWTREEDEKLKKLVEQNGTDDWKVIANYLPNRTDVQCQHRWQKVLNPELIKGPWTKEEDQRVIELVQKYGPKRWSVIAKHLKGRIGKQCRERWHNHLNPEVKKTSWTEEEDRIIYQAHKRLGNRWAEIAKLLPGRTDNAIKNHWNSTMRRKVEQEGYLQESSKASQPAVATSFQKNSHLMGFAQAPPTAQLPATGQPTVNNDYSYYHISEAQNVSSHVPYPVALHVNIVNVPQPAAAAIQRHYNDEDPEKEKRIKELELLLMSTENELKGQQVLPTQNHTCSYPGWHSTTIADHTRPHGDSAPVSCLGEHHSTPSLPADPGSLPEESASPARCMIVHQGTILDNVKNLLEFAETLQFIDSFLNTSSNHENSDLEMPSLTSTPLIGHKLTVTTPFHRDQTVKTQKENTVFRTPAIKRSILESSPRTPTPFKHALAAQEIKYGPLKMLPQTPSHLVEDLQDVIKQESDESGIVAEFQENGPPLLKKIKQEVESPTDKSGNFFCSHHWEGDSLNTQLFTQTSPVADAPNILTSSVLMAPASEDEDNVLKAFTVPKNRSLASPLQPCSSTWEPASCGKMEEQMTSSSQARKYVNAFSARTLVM

For the compound `CN1CCc2cccc3c2[C@H]1Cc1ccc(O)c(O)c1-3`, the outcome in assay [1], in [2], in assay [3], in [4], in [5] and in assay [6] was inactive. Also, the call in assay [8], in assay [9], in assay [11] and in [12] was inactive. For the same compound, the AC50 – broadly, the midpoint of the concentration-response curve, whichever way the signal moves – was 3.59 µM (active) in assay [7] and 5.05 µM (active) in assay [10].
In the case of `CCOCC(C)O` (stereo unspecified), the outcome in assay [1], in assay [13], in [3], in assay [4], in assay [14] and in assay [15] was inactive. Besides, the compound was called inactive in [6], in [7], in [9], in assay [10] and in [11].
For the compound `COc1ccc2[nH]cc(CCNC(C)=O)c2c1`, the outcome in [1], in [2], in assay [13], in assay [3], in [4] and in assay [5] was inactive. In addition, the result in assay [14], in [15], in assay [6], in assay [7], in [9] and in [10] was inactive. The compound was called inactive in [11] and in [12].
Consider `CC(=O)N(C)C`, for which the compound was classed as inactive in assay [1], in [2], in [6], in assay [9], in [11] and in assay [12].
In the case of `Cc1cc(O)c2c(c1)C(=O)c1cc(O)cc(O)c1C2=O`, the compound was classed as inactive in assay [1], in [3], in [4], in assay [5], in [15] and in assay [6]. Further, the result in assay [7], in assay [9] and in [12] was inactive. For the same compound, the AC50 in assay [8] was 8.34 µM (active); in assay [16] it was 17.4 µM (active); in [10], 4.77 µM (active); in assay [11], 8.59 µM (active).
For the compound `CCC(C)(C)C1CCC(=O)CC1`, the compound was called inactive in [1], in assay [3], in assay [5], in assay [6], in assay [7] and in [8]. Besides, the compound was classed as inactive in [9], in assay [16], in [10] and in assay [11].

For the origin of these results see PubChem BioAssay (EPA / NIEHS).
